# Where a structure was tested more than once in an assay, its records may differ in their call. Activity calls are given as the source filed them. The calls were made as follows: active = hit-call score of the fitted dose curve at least 0.9, where 1 is the maximum; inactive = score below 0.9.
# Read-out: TIMP metallopeptidase inhibitor 1 (TIMP1), TIMP1 (gene 7076)
# Test: BSK_hDFCGF_TIMP1: BioMAP Diversity Plus: hDFCGF Assay for TIMP metallopeptidase inhibitor 1 (TIMP1) Biomarker Activity (AID 2283062)
# Conditions: primary human foreskin fibroblasts; actives raise or lower the signal
# Description: BSK_hDFCGF is a cell-based, multiplexed-readout assay that uses foreskin fibroblast, a human skin primary cell, with measurements taken at 24 hours after chemical dosing in a 96-well plate.BSK_hDFCGF_TIMP1 is an assay component measured in the BSK_hDFCGF assay. It measures TIMP-1 antibody related to regulation of gene expression using ELISA technology.Data from the assay component BSK_hDFCGF_TIMP1 was analyzed into 1 assay endpoint. This assay endpoint, BSK_hDFCGF_TIMP1, was analyzed with bidirectional fitting relative to DMSO as the negative control and baseline of activity. Using a type of binding reporter, gain or loss-of-signal activity can be used to understand changes in the signaling as they relate to the gene TIMP1. Furthermore, this assay endpoint can be referred to as a primary readout, because this assay has produced multiple assay endpoints where this one serves a signaling function. To generalize the intended target to other relatable targets, this assay endpoint is annotated to the protease inhibitor intended target family, where the subfamily is metalloproteinase inhibitor.
# The levels of cell surface (or secreted, indicated by the prefix "s") biomarker endpoints were measured by ELISA. Overt cytotoxicity to cells in confluent adherent cultures (all systems other than the BT system) was assessed by measuring total protein levels using sulforhodamine B (SRB) staining in parallel cultures at the time of biomarker measurements, indicated as SRB endpoints. For proliferation assays for adherent cell types, individual cell types are cultured at sub-confluence and relative cell numbers quantified by SRB staining at time points optimized for each system (48 h: 3C and CASM3C systems; 72 h: BT and HDF3CGF systems; 96 h: SAg system). SRB was performed by staining cells with 0.1% SRB after fixation with 10% TCA and reading wells at 560 nm.Viability and proliferation of PBMC (T cells) was quantified by Alamar Blue reduction for the SAg and BT systems. For PBMC viability (referred to as PBMC Cytotoxicity within the assay endpoint names), cells were plated (75,000/well in a 96-well plate) and then chemical samples added for 1 h before addition of activators, SEB and TSST-1 (20 ng/mL final concentration each). Cells were incubated for 90 h. Then, Alamar Blue (20 uL/well) (Invitrogen, Cat DAL1100) was added for 6 h, and the plates were read with a fluorescence microplate reader at 546/580 nm (excitation/emission). For PBMC proliferation, cells were plated and activated as above but incubated for only 16 h prior to addition of Alamar Blue. Plates were read after 6 h.
SMILES,outcome,AC50
O=C(NC(=O)c1c(F)cccc1F)Nc1ccc(OC(F)(F)C(F)OC(F)(F)F)c(Cl)c1 (stereo not given),inactive,–
CCS(=O)(=O)c1cccnc1S(=O)(=O)NC(=O)Nc1nc(OC)cc(OC)n1,inactive,–
O=C(O)COc1ccc(Cl)cc1Cl,inactive,–
CCC(C)(NC(=O)c1cc(Cl)c(C)c(Cl)c1)C(=O)CCl (stereo not given),–,34.3 µM (active)
COC(=O)c1ccccc1S(=O)(=O)NC(=O)Nc1nc(C)nc(OC)n1,inactive,–
ClC1C(Cl)C(Cl)C(Cl)C(Cl)C1Cl (stereo not given),inactive,–
CC(C)(C)C(O)C(Oc1ccc(Cl)cc1)n1cncn1 (stereo not given),inactive,–
CCc1ccc(C(=O)NN(C(=O)c2cc(C)cc(C)c2)C(C)(C)C)cc1,inactive,–
COc1nn(CSP(=S)(OC)OC)c(=O)s1,inactive,–
O=C(O)CCCOc1ccc(Cl)cc1Cl,inactive,–
Oc1cc(Cl)ccc1Oc1ccc(Cl)cc1Cl,–,20 µM (active) [middle of 4 runs]
CCCN(CCC)c1c([N+](=O)[O-])cc(C(F)(F)F)cc1[N+](=O)[O-],inactive,–
CCC(C)(C)C(=O)OC1=C(c2ccc(Cl)cc2Cl)C(=O)OC12CCCCC2,–,5.42 µM (active)
CNC(=O)Oc1cccc(N=CN(C)C)c1,inactive,–
CC1(c2ccc(Oc3ccccc3)cc2)OC(=O)N(Nc2ccccc2)C1=O (stereo not given),inactive,–
O=C1c2ccccc2C(=O)N1SC(Cl)(Cl)Cl,inactive,–
COP(=O)(OC)OC=C(Cl)Cl,inactive,–
N#Cc1c(Cl)c(Cl)c(Cl)c(C#N)c1Cl,–,2.58 µM (active)
CC(C)N(C(=O)COc1nnc(C(F)(F)F)s1)c1ccc(F)cc1,inactive,–
C[C@H]1[C@H](c2ccc(Cl)cc2)SC(=O)N1C(=O)NC1CCCCC1,inactive,–

SMILES,outcome,AC50
C#CCN1C(=O)COc2cc(F)c(N3C(=O)C4=C(CCCC4)C3=O)cc21,inactive,–
COC(=O)c1ccccc1CS(=O)(=O)NC(=O)Nc1nc(OC)cc(OC)n1,inactive,–
[2H]C1([2H])[n+]2ccccc2-c2cccc[n+]2C1([2H])[2H],inactive,–
CN1CSC(=S)N(C)C1,inactive,–
CCN(CC)C(=O)SCc1ccc(Cl)cc1,inactive,–
COP(=S)(OC)Oc1ccc(SC)c(C)c1,inactive,–
O=S(=O)(O)C(F)(F)C(F)(F)C(F)(F)C(F)(F)C(F)(F)C(F)(F)C(F)(F)C(F)(F)F,inactive,0.485 µM (active)
O=S1OCC2C(CO1)C1(Cl)C(Cl)=C(Cl)C2(Cl)C1(Cl)Cl (stereo not given),–,32 µM (active)
CC1(C)C(C=C(Cl)Cl)C1C(=O)OC(C#N)c1ccc(F)c(Oc2ccccc2)c1 (stereo not given),inactive,–
CCCN(CCOc1c(Cl)cc(Cl)cc1Cl)C(=O)n1ccnc1,inactive,–
CCOc1nc(NC)nc(NC(=O)NS(=O)(=O)c2ccccc2C(=O)OC)n1,–,25.5 µM (active)
CCOCN(C(=O)CCl)c1c(C)cccc1CC,inactive,–
COc1cc(OC)nc(NC(=O)NS(=O)(=O)c2cc(NC=O)ccc2C(=O)N(C)C)n1,inactive,–
O=[N+]([O-])c1c(Cl)c(Cl)c(Cl)c(Cl)c1Cl,inactive,–
CNC(=O)/C=C(\C)OP(=O)(OC)OC,inactive,–
CNC(=O)CSP(=S)(OC)OC,inactive,–
CCC(C)Nc1c([N+](=O)[O-])cc(C(C)(C)C)cc1[N+](=O)[O-] (stereo not given),inactive,–
N#CN,inactive,–
CC(C)(C)C(O)/C(=C\c1ccc(Cl)cc1Cl)n1cncn1 (stereo not given),–,25.7 µM (active)

# Reference: PubChem BioAssay (EPA / NIEHS)
